# The supplement of paper PMC4466140
# B1: unnamed (peptide)
# chain: NFFRKKLGIPRKLKR
# B2: unnamed (peptide)
# chain: PLRRTVMSLPGNHDI
# B3: unnamed (peptide)
# chain: NGRRRPKFRVQLSGN
# Molecular target: CaNbp2
# Assay: SPOT peptide array binding signal intensity (averaged, normalized) (arbitrary units (background-subtracted, floor 0; scale differs between SH3 domains)); higher = stronger binding of the SH3 domain to the peptide
# How it was run: (§1)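 GST-fused SH3 domains from four yeast species were expressed in E. coli BL21(DE3), purified on glutathione Sepharose and incubated at 10 μg/ml overnight at 4°C in TBS-based blocking buffer on cellulose membranes carrying synthetic 15-mer peptides, with cysteines replaced by serines. Bound protein was detected with anti-GST antibody, an HRP anti-mouse secondary and luminol, then imaged and quantified with Genespotter. Binding signal is the normalized, background-subtracted spot intensity averaged over replicates, in arbitrary units that differ between domains.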
row,Binder,SPOT peptide array binding signal intensity
1,B1,189
2,B2,1640
3,B3,762

# Molecular target: CaRvs167
# Assay: as above
# How it was run: as §1
row,Binder,SPOT peptide array binding signal intensity
1,B1,8.83
2,B2,110
3,B3,80.3

# Molecular target: CaRvs167-3
# Assay: as above
# How it was run: as §1
row,Binder,SPOT peptide array binding signal intensity
1,B1,47
2,B2,20
3,B3,232

# Molecular target: CaSho1
# Assay: as above
# How it was run: as §1
row,Binder,SPOT peptide array binding signal intensity
1,B1,447
2,B2,837
3,B3,1190

# Molecular target: CaSla1-D1-D2
# Assay: as above
# How it was run: as §1
row,Binder,SPOT peptide array binding signal intensity
1,B1,11
2,B2,247
3,B3,295

# Molecular target: CaSla1-D3
# Assay: as above
# How it was run: as §1
row,Binder,SPOT peptide array binding signal intensity
1,B1,2.5
2,B2,60.2
3,B3,84

# Molecular target: ScAbp1
# Assay: as above
# How it was run: as §1
row,Binder,SPOT peptide array binding signal intensity
1,B1,146
2,B2,205
3,B3,130

# Molecular target: ScBbc1
# Assay: as above
# How it was run: as §1
row,Binder,SPOT peptide array binding signal intensity
1,B1,4.5
2,B2,13
3,B3,28.8

# Molecular target: ScBem1-D1
# Assay: as above
# How it was run: as §1
row,Binder,SPOT peptide array binding signal intensity
1,B1,14
2,B2,1.5
3,B3,166

# Molecular target: ScBzz1-D1
# Assay: as above
# How it was run: as §1
row,Binder,SPOT peptide array binding signal intensity
1,B1,9
2,B2,4.75
3,B3,41

# Molecular target: ScBzz1-D2
# Assay: as above
# How it was run: as §1
row,Binder,SPOT peptide array binding signal intensity
1,B1,13.5
2,B2,5.75
3,B3,104

# Molecular target: ScCyk3
# Assay: as above
# How it was run: as §1
row,Binder,SPOT peptide array binding signal intensity
1,B1,53
2,B2,15
3,B3,131

# Molecular target: ScFus1
# Assay: as above
# How it was run: as §1
row,Binder,SPOT peptide array binding signal intensity
1,B1,314
2,B2,407
3,B3,2430

# Molecular target: ScHof1
# Assay: as above
# How it was run: as §1
row,Binder,SPOT peptide array binding signal intensity
1,B1,1.25
2,B2,≤ 0
3,B3,6.5

# Molecular target: ScHse1
# Assay: as above
# How it was run: as §1
row,Binder,SPOT peptide array binding signal intensity
1,B1,1910
2,B2,288
3,B3,3000

# Molecular target: ScLsb1
# Assay: as above
# How it was run: as §1
row,Binder,SPOT peptide array binding signal intensity
1,B1,13.5
2,B2,14.5
3,B3,6

# Molecular target: ScLsb2
# Assay: as above
# How it was run: as §1
row,Binder,SPOT peptide array binding signal intensity
1,B1,8
2,B2,≤ 0
3,B3,14

# Molecular target: ScLsb3
# Assay: as above
# How it was run: as §1
row,Binder,SPOT peptide array binding signal intensity
1,B1,103
2,B2,52
3,B3,719

# Molecular target: ScLsb4
# Assay: as above
# How it was run: as §1
row,Binder,SPOT peptide array binding signal intensity
1,B1,3
2,B2,60
3,B3,42.5

# Molecular target: ScMyo3
# Assay: as above
# How it was run: as §1
row,Binder,SPOT peptide array binding signal intensity
1,B1,≤ 0
2,B2,≤ 0
3,B3,1.5

# Molecular target: ScMyo5
# Assay: as above
# How it was run: as §1
row,Binder,SPOT peptide array binding signal intensity
1,B1,0.5
2,B2,≤ 0
3,B3,4.75

# Molecular target: ScNbp2
# Assay: as above
# How it was run: as §1
row,Binder,SPOT peptide array binding signal intensity
1,B1,68
2,B2,584
3,B3,489

# Molecular target: ScPex13
# Assay: as above
# How it was run: as §1
row,Binder,SPOT peptide array binding signal intensity
1,B1,0.5
2,B2,177
3,B3,4

# Molecular target: ScRvs167
# Assay: as above
# How it was run: as §1
row,Binder,SPOT peptide array binding signal intensity
1,B1,2.33
2,B2,51.9
3,B3,52.7

# Molecular target: ScSho1
# Assay: as above
# How it was run: as §1
row,Binder,SPOT peptide array binding signal intensity
1,B1,473
2,B2,909
3,B3,2060

# Molecular target: ScSla1-D1-D2
# Assay: as above
# How it was run: as §1
row,Binder,SPOT peptide array binding signal intensity
1,B1,38.5
2,B2,305
3,B3,693

# Molecular target: ScSla1-D3
# Assay: as above
# How it was run: as §1
row,Binder,SPOT peptide array binding signal intensity
1,B1,6.25
2,B2,404
3,B3,6.5

# Molecular target: SpAbp1-D1
# Assay: as above
# How it was run: as §1
row,Binder,SPOT peptide array binding signal intensity
1,B1,462
2,B2,671
3,B3,561

# Molecular target: SpBbc1
# Assay: as above
# How it was run: as §1
row,Binder,SPOT peptide array binding signal intensity
1,B1,3
2,B2,1.5
3,B3,13

# Molecular target: SpBzz1-D1
# Assay: as above
# How it was run: as §1
row,Binder,SPOT peptide array binding signal intensity
1,B1,50
2,B2,243
3,B3,162

# Molecular target: SpBzz1-D2
# Assay: as above
# How it was run: as §1
row,Binder,SPOT peptide array binding signal intensity
1,B1,≤ 0
2,B2,7.25
3,B3,0.75

# Molecular target: SpCyk3
# Assay: as above
# How it was run: as §1
row,Binder,SPOT peptide array binding signal intensity
1,B1,≤ 0
2,B2,0.5
3,B3,4

# Molecular target: SpHof1
# Assay: as above
# How it was run: as §1
row,Binder,SPOT peptide array binding signal intensity
1,B1,87
2,B2,10
3,B3,269

# Molecular target: SpHof1-2
# Assay: as above
# How it was run: as §1
row,Binder,SPOT peptide array binding signal intensity
1,B1,1.25
2,B2,24.2
3,B3,12.5

# Molecular target: SpHof1-3
# Assay: as above
# How it was run: as §1
row,Binder,SPOT peptide array binding signal intensity
1,B1,998
2,B2,261
3,B3,788

# Molecular target: SpHse1
# Assay: as above
# How it was run: as §1
row,Binder,SPOT peptide array binding signal intensity
1,B1,1560
2,B2,788
3,B3,1140

# Molecular target: SpLsb1
# Assay: as above
# How it was run: as §1
row,Binder,SPOT peptide array binding signal intensity
1,B1,25.5
2,B2,2.25
3,B3,10.5

# Molecular target: SpLsb4
# Assay: as above
# How it was run: as §1
row,Binder,SPOT peptide array binding signal intensity
1,B1,19
2,B2,258
3,B3,294

# Molecular target: SpMyo1
# Assay: as above
# How it was run: as §1
row,Binder,SPOT peptide array binding signal intensity
1,B1,0.5
2,B2,2.5
3,B3,18.8

# Molecular target: SpNbp2
# Assay: as above
# How it was run: as §1
row,Binder,SPOT peptide array binding signal intensity
1,B1,63.5
2,B2,392
3,B3,1300

# Molecular target: SpPex13
# Assay: as above
# How it was run: as §1
row,Binder,SPOT peptide array binding signal intensity
1,B1,5
2,B2,40
3,B3,62.5

# Molecular target: SpRvs167
# Assay: as above
# How it was run: as §1
row,Binder,SPOT peptide array binding signal intensity
1,B1,3.67
2,B2,48.8
3,B3,14.2

# Molecular target: SpSla1-D1-D2
# Assay: as above
# How it was run: as §1
row,Binder,SPOT peptide array binding signal intensity
1,B1,≤ 0
2,B2,1.5
3,B3,≤ 0

# Molecular target: SpSla1-D3
# Assay: as above
# How it was run: as §1
row,Binder,SPOT peptide array binding signal intensity
1,B1,17.5
2,B2,126
3,B3,43

# Molecular target: AgAbp1
# Assay: as above
# How it was run: as §1
row,Binder,SPOT peptide array binding signal intensity
1,B2,206
2,B3,206

# Molecular target: AgBbc1
# Assay: as above
# How it was run: as §1
row,Binder,SPOT peptide array binding signal intensity
1,B2,19.6
2,B3,71

# Molecular target: AgBem1-D1
# Assay: as above
# How it was run: as §1
row,Binder,SPOT peptide array binding signal intensity
1,B2,302
2,B3,339

# Molecular target: AgBzz1-D1
# Assay: as above
# How it was run: as §1
row,Binder,SPOT peptide array binding signal intensity
1,B2,9.5
2,B3,84

# Molecular target: AgBzz1-D2
# Assay: as above
# How it was run: as §1
row,Binder,SPOT peptide array binding signal intensity
1,B2,4.75
2,B3,46

# Molecular target: AgCyk3
# Assay: as above
# How it was run: as §1
row,Binder,SPOT peptide array binding signal intensity
1,B2,≤ 0
2,B3,5

# Molecular target: AgFus1
# Assay: as above
# How it was run: as §1
row,Binder,SPOT peptide array binding signal intensity
1,B2,598
2,B3,1440

# Molecular target: AgHof1
# Assay: as above
# How it was run: as §1
row,Binder,SPOT peptide array binding signal intensity
1,B2,6.25
2,B3,47.8

# Molecular target: AgHse1
# Assay: as above
# How it was run: as §1
row,Binder,SPOT peptide array binding signal intensity
1,B2,302
2,B3,1600

# Molecular target: AgLsb1
# Assay: as above
# How it was run: as §1
row,Binder,SPOT peptide array binding signal intensity
1,B2,29.5
2,B3,16.5

# Molecular target: AgLsb4
# Assay: as above
# How it was run: as §1
row,Binder,SPOT peptide array binding signal intensity
1,B2,4.5
2,B3,379

# Molecular target: AgMyo5
# Assay: as above
# How it was run: as §1
row,Binder,SPOT peptide array binding signal intensity
1,B2,3
2,B3,1.5

# Molecular target: AgNbp2
# Assay: as above
# How it was run: as §1
row,Binder,SPOT peptide array binding signal intensity
1,B2,396
2,B3,430

# Molecular target: AgRvs167
# Assay: as above
# How it was run: as §1
row,Binder,SPOT peptide array binding signal intensity
1,B2,3.83
2,B3,9

# Molecular target: AgSho1
# Assay: as above
# How it was run: as §1
row,Binder,SPOT peptide array binding signal intensity
1,B2,453
2,B3,269

# Molecular target: AgSla1-D1-D2
# Assay: as above
# How it was run: as §1
row,Binder,SPOT peptide array binding signal intensity
1,B2,24.2
2,B3,462

# Molecular target: AgSla1-D3
# Assay: as above
# How it was run: as §1
row,Binder,SPOT peptide array binding signal intensity
1,B2,6
2,B3,13

# Molecular target: CaAbp1-D1
# Assay: as above
# How it was run: as §1
row,Binder,SPOT peptide array binding signal intensity
1,B2,776
2,B3,596

# Molecular target: CaAbp1-D2
# Assay: as above
# How it was run: as §1
row,Binder,SPOT peptide array binding signal intensity
1,B2,1280
2,B3,855

# Molecular target: CaBbc1
# Assay: as above
# How it was run: as §1
row,Binder,SPOT peptide array binding signal intensity
1,B2,154
2,B3,134

# Molecular target: CaBem1-D1
# Assay: as above
# How it was run: as §1
row,Binder,SPOT peptide array binding signal intensity
1,B2,200
2,B3,74.5

# Molecular target: CaBzz1-D1
# Assay: as above
# How it was run: as §1
row,Binder,SPOT peptide array binding signal intensity
1,B2,172
2,B3,185

# Molecular target: CaBzz1-D2
# Assay: as above
# How it was run: as §1
row,Binder,SPOT peptide array binding signal intensity
1,B2,62.4
2,B3,114

# Molecular target: CaCyk3
# Assay: as above
# How it was run: as §1
row,Binder,SPOT peptide array binding signal intensity
1,B2,17
2,B3,33

# Molecular target: CaFus1
# Assay: as above
# How it was run: as §1
row,Binder,SPOT peptide array binding signal intensity
1,B2,1290
2,B3,3650

# Molecular target: CaHof1
# Assay: as above
# How it was run: as §1
row,Binder,SPOT peptide array binding signal intensity
1,B2,0.375
2,B3,0.75

# Molecular target: CaHse1
# Assay: as above
# How it was run: as §1
row,Binder,SPOT peptide array binding signal intensity
1,B2,106
2,B3,202

# Molecular target: CaLsb1
# Assay: as above
# How it was run: as §1
row,Binder,SPOT peptide array binding signal intensity
1,B2,0.5
2,B3,4

# Molecular target: CaLsb4
# Assay: as above
# How it was run: as §1
row,Binder,SPOT peptide array binding signal intensity
1,B2,493
2,B3,238

# Molecular target: CaMyo5
# Assay: as above
# How it was run: as §1
row,Binder,SPOT peptide array binding signal intensity
1,B2,19.6
2,B3,4
